Assay results: PubChem BioAssay AID1159580 (chemical genetic matrix, 2015)
Several values for one entry are separate records, joined by “and”; a condition that tells them apart may be missing. Equal entries are not always repeated. The whole screen tested about 5,500 compounds, of which about 2,000 (36%) were called active. About 18% were inconclusive and are not listed. No stated cut-off is given here; in the data, active means normalized growth mostly below about 0.91 (no sharp cut-off); inconclusive means no clear call, values can overlap the other calls; inactive means mostly above about 0.92. Some of the results follow.

Assay: chemical genetic growth profiling, strain panel (AID 1159580);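 further: tested at 20 µM; growth read once vehicle control cultures reached saturation at 30 °C; 1 = growth at the plate median or of vehicle wells; lower values mean less growth of the strain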
Conditions: S. cerevisiae deletion strains, growth OD

Measured: normalized growth

OC1C(O)C(O)C(O)C(O)C1O (stereo not given)
inactive: locus YAL013W, strain DEP1, hits give low values 0.998 | locus YAL021C, strain ccr4, hits give low values 0.996 | locus YAL026C, strain drs2, hits give low values 1 | locus YAL030W, strain snc1, hits give low values 0.997 | locus YBL061C, strain skt5, hits give low values 0.998 | locus YBR009C, strain hhf1, hits give low values 1.01 | locus YBR021W, strain FUR4, hits give low values 1.08 | locus YBR023C, strain chs3, hits give low values 0.997 | locus YBR171W, strain sec66, hits give low values 1 | locus YBR229C, strain ROT2, hits give low values 0.957 | locus YBR231C, strain swc5, hits give low values 0.999 | locus YBR279W, strain paf1, hits give low values 1 | locus YCL011C, strain gbp2, hits give low values 1.01 | locus YCL016C, strain dcc1, hits give low values 1.01 | locus YCL029C, strain bik1, hits give low values 0.981 | locus YCL061C, strain MRC1, hits give low values 0.996 | locus YCL069W, strain vba3, hits give low values 0.999 | locus YCR088W, strain abp1, hits give low values 1 | locus YDL005C, strain med2, hits give low values 1 | locus YDL035C, strain GPR1, hits give low values 1 | locus YDL040C, strain nat1, hits give low values 1 | locus YDL074C, strain BRE1, hits give low values 0.962 | locus YDL101C, strain DUN1, hits give low values 0.989 | locus YDL134C, strain PPH21, hits give low values 0.99 | locus YDL185W, strain tfp1, hits give low values 0.966 | locus YDL192W, strain arf1, hits give low values 0.977 | locus YDR001C, strain nth1, hits give low values 0.998 | locus YDR069C, strain doa4, hits give low values 0.999 | locus YDR101C, strain arx1, hits give low values 0.976 | locus YDR137W, strain rgp1, hits give low values 1 | locus YDR150W, strain NUM1, hits give low values 0.99 | locus YDR159W, strain sac3, hits give low values 0.993 | locus YDR162C, strain NBP2, hits give low values 0.994 | locus YDR195W, strain ref2 0.984 | locus YDR297W, strain sur2, hits give low values 1 | locus YDR318W, strain mcm21, hits give low values 0.992 | locus YDR334W, strain swr1, hits give low values 0.994 | locus YDR335W, strain msn5, hits give low values 1 | locus YDR388W, hits give low values 0.989 | locus YDR392W, strain spt3, hits give low values 0.999 | locus YDR502C, strain sam2, hits give low values 0.986 | locus YEL003W, strain gim4, hits give low values 1.01 | locus YEL037C, strain rad23, hits give low values 1 | locus YEL061C, strain CIN8 (second series), hits give low values 1 | locus YEL061C, strain CIN8, hits give low values 0.983 | locus YER015W, strain faa2, hits give low values 0.993 | locus YER016W, strain bim1, hits give low values 0.991 | locus YER110C, hits give low values 0.982 | locus YER111C, strain swi4, hits give low values 1 | locus YER155C, strain BEM2 (second series), hits give low values 1.01 | locus YER155C, strain BEM2, hits give low values 0.999 | locus YER167W, strain BCK2, hits give low values 0.995 | locus YFR010W, strain ubp6, hits give low values 1 | locus YGL078C, strain dbp3, hits give low values 0.973 | locus YGL086W, strain mad1, hits give low values 0.979 | locus YGL167C, strain pmr1, hits give low values 1 | locus YGL173C, strain kem1, hits give low values 1.01 | locus YGL227W, strain vid30, hits give low values 1.01 | locus YGL240W, strain doc1, hits give low values 0.989 | locus YGL248W, strain PDE1, hits give low values 0.969 | locus YGL253W, strain hxk2, hits give low values 1 | locus YGR135W, strain pre9, hits give low values 1.02 | locus YGR252W, strain gcn5, hits give low values 0.924 | locus YHR013C, strain ard1, hits give low values 1 | locus YHR027C, strain rpn1, hits give low values 1 | locus YHR030C, strain SLT2, hits give low values 0.975 and 1 | locus YHR079C, strain IRE1 (second series), hits give low values 0.99 | locus YHR079C, strain IRE1, hits give low values 0.973 | locus YHR094C, strain hxt1, hits give low values 0.996 | locus YHR129C, strain ARP1, hits give low values 0.993 | locus YHR142W, strain chs7, hits give low values 1.01 | locus YHR200W, strain rpn10, hits give low values 0.971 | locus YIL066C, strain RNR3, hits give low values 0.979 | locus YIL073C, strain SPO22, hits give low values 0.994 | locus YIL125W, strain kgd1, hits give low values 0.98 | locus YIR030C, strain dcg1, hits give low values 0.995 | locus YJL092W, strain hpr5, hits give low values 1 | locus YJL095W, strain BCK1 (second series), hits give low values 1 | locus YJL095W, strain BCK1, hits give low values 0.991 | locus YJL115W, strain asf1, hits give low values 1 | locus YJL129C, strain trk1, hits give low values 1.02 | locus YJL134W, strain LCB3, hits give low values 0.995 | locus YJL154C, strain vps35, hits give low values 1 | locus YJL164C, strain tpk1, hits give low values 0.999 | locus YJL166W, strain qcr8, hits give low values 1.01 | locus YJL168C, strain set2, hits give low values 0.998 | locus YJL187C, strain SWE1 (second series), hits give low values 0.97 | locus YJL187C, strain SWE1, hits give low values 1.01 | locus YJR043C, strain POL32, hits give low values 0.995 | locus YJR066W, strain TOR1, hits give low values 0.956
